# A number with no mark means an inactive call. How the calls were made is not given here.
# System: HIV-1 nucleocapsid protein NCp7 (binding to TG oligonucleotide)
# Assay: HIV Nucleocapsid (AID 346);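 further: potency is for inhibitors that block NC binding and lower polarization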
# Settings: HIV-1 NC / fluorescein-TGTGTGTG probe, fluorescence polarization
# Procedure, shortened: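 Fluorescence polarization binding of 100 nM HIV-1 NC to 10 nM fluorescein-labelled TG4xF oligonucleotide. Buffer was Hepes pH 7.5 with 250mM NaCl, 1uM ZnCl2, TCEP and 2-mercaptoethanol. Compounds were incubated 1 hr at room temperature before the read.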
# Potency means the concentration at half of the fitted maximal effect.
row,Compound,Potency [µM]
1,Cn1c(=O)c(-c2ccc(Cl)cc2)nc2cnc(Oc3cccc(Cl)c3)nc21,> 20
2,O=c1c(-c2ccc(F)c(F)c2)nc2cncnc2n1C1CC1,> 20
3,c1ncc(-c2ccoc2)c(NC2CC2)n1,> 20
4,O=C(c1ccncc1)N1CCC[C@@]2(CCN(Cc3ccccc3)C2)C1,> 20
5,COc1cccc(Cn2c(=O)c(-c3ccc(F)cc3)nc3cncnc32)c1,> 20
6,O=c1c(-c2cccc(F)c2)nc2cncnc2n1-c1ccccc1,> 20
7,O=C(Nc1cccc(F)c1)N1CCC2(CC1)CCN(C(=O)c1ccco1)CC2,> 20
8,O=C(c1ccncc1)N1CCC2(CC1)CCN(c1cccc(-c3ccccc3)c1)CC2,> 20
9,COc1ccc(C(=O)N2CCC3(CCCN(Cc4cc(C(F)(F)F)cc(C(F)(F)F)c4)C3)CC2)cc1,> 4
10,CN(C)c1ccc(-c2cncnc2NCCN2CCOCC2)cc1,> 20
11,CN(C)Cc1ccccc1-c1cncnc1Nc1ccncc1,> 20
12,Cc1noc(C)c1C(=O)N1CCC[C@@]2(CCN(Cc3ccccc3)C2)C1,> 20
13,COc1cccc(-c2ccc3ncnc(N4CCOCC4)c3c2)c1,> 20
14,COCCn1c(=O)c(CCc2ccccc2)nc2cnc(OC)nc21,> 20
15,O=C(c1ccco1)N1CCC2(CC1)CCN(c1ccncc1)CC2,> 20
16,CNc1nc(-c2cccnc2)nc2ccccc12,> 20
17,COc1ccc(CNc2ccnc(-c3ccccc3Cl)n2)c(OC)c1,> 20
18,CCNc1ncc2nc(C)c(=O)n(Cc3cccs3)c2n1,> 20
19,Cc1noc(C)c1C(=O)N1CCC2(CCCN(C(c3ccccc3)c3ccccc3)C2)CC1,> 20
20,COc1ccccc1-c1cncnc1NCc1cccnc1,> 20

row,Compound,Potency [µM]
1,COCCn1c(=O)c(-c2cn(C)c3ccccc23)nc2cncnc21,11.9
2,Clc1ccccc1-c1cc(NCc2ccccc2)ncn1,> 20
3,O=C(c1cccc(F)c1)N1CCC2(CC1)CN(c1ccncc1)C2,> 20
4,CN(C)c1ncc2nc(-c3ccccc3)c(=O)n(Cc3cccs3)c2n1,> 20
5,Cc1noc(C)c1C(=O)N1CCC2(CCCN(C(=O)Nc3ccccc3)C2)CC1,> 20
6,CC(C)CN1CCCC2(CCN(C(=O)c3csnn3)CC2)C1,> 20
7,O=C(c1cccc(F)c1)N1CCC2(CCN(Cc3ccccc3)CC2)CC1,> 20
8,O=C(c1cc(C(F)(F)F)cc(C(F)(F)F)c1)N1CCC[C@@]2(CCN(c3ccccn3)C2)C1,> 20
9,COc1ccc(C(=O)N2CCC3(CCCN(Cc4nccs4)C3)CC2)cc1,> 20
10,O=C(c1cc(C(F)(F)F)cc(C(F)(F)F)c1)N1CCC2(CC1)CCN(c1ccncc1)CC2,> 20
11,Cc1cccc(CNc2ccnc(-c3ccoc3)n2)c1,> 20
12,Cc1noc(C)c1-c1cc(N2CCNCC2)ncn1,> 20
13,CC(C)CN1CC2(CCN(C(=O)c3cccc(F)c3)CC2)C1,> 20
14,COc1ccc(-c2nc3cnc(N4CCNCC4)nc3n(-c3ccc(OC)cc3)c2=O)cc1,> 20
15,COCC(=O)N1CCC[C@@]2(CCN(C(=O)Nc3ccccc3)C2)C1,> 20
16,O=c1c(-c2ccc(F)cc2)nc2cnc(N3CCOCC3)nc2n1-c1ccccc1,> 20
17,CN(C)c1ccc(-c2ccc3ncnc(N(C)C)c3c2)cc1,> 20
18,COc1ccc(Oc2ncc3nc(-c4cccs4)c(=O)n(-c4ccccc4)c3n2)cc1,> 20
19,CN(C)C(=O)c1ccc(-c2cncnc2NCc2cccs2)cc1,> 20
20,CN(C)C(=O)c1ccc(-c2cc(NCc3cccnc3)ncn2)cc1,> 20

# — PubChem BioAssay (NCATS)
